Values without a mark were called inactive.
Experiments:
Experiment in all cases: log2 ratio of Biotin-Ahx-Ub-VS probe labelling (fragment/DMSO); higher = less target engagement (more negative = stronger competition), active = hit call of the paper (q ≤ 0.05, log2 ratio ≤ -1)
Conditions in all cases: compound concentration: 200 uM; treatment time: 3 h
USP16 = USP16 (UniProt Q9Y5T5)
Outline: (§1)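 Global-median-normalised Spectronaut label-free quantities were compared by unpaired t-test, and values are average log2 ratios of fragment over vehicle. Only proteins with ≥2 unique peptides were used. HEK293T lysate (495 µg per sample) was treated in triplicate with fragment at 200 µM or vehicle for 3 h and then with Biotin-Ahx-Ub-VS at 0.5 µM final for 1 h. Labelled DUBs were then NeutrAvidin-enriched, digested with LysC and trypsin, and run by diaPASEF LC-MS/MS.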

USP19 = target: T1, USP19 (UniProt O94966)
T1 sequence (whole entry): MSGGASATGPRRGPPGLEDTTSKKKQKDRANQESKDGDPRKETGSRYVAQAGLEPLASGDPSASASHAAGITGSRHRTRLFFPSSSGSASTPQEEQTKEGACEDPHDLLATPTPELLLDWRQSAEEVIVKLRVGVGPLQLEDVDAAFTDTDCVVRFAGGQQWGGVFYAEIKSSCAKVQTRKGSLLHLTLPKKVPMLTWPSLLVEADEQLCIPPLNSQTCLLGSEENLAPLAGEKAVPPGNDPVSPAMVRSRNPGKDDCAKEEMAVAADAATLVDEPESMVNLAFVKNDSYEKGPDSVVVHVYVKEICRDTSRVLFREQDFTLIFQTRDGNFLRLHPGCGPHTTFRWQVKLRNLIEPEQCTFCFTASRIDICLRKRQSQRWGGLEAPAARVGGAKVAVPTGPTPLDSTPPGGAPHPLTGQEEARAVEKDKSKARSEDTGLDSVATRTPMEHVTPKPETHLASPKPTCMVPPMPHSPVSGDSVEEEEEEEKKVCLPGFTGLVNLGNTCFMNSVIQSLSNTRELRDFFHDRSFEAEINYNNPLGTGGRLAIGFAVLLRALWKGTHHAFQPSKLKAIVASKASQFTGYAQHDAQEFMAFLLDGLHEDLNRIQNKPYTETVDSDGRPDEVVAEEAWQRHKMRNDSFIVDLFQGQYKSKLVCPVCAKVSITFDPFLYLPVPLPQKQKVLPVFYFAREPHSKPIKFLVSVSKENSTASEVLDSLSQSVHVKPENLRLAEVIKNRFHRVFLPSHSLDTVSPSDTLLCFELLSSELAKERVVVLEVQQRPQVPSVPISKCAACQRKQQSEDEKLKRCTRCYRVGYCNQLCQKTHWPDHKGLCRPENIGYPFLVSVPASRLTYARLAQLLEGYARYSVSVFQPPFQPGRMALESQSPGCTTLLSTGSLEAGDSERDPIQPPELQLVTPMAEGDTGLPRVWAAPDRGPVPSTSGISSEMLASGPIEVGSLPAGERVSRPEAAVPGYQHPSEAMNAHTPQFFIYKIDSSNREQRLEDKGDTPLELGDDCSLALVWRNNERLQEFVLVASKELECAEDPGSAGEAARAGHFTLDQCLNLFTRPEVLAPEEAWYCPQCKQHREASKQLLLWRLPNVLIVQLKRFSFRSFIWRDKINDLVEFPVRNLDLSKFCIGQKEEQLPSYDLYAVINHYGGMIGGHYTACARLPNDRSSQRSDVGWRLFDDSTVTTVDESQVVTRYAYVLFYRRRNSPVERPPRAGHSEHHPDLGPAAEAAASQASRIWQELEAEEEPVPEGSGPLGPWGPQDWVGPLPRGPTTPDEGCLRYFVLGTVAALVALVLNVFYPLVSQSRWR
Outline: as §1

USP24 = USP24 (UniProt Q9UPU5)
USP24, sequence (Q9UPU5 whole entry): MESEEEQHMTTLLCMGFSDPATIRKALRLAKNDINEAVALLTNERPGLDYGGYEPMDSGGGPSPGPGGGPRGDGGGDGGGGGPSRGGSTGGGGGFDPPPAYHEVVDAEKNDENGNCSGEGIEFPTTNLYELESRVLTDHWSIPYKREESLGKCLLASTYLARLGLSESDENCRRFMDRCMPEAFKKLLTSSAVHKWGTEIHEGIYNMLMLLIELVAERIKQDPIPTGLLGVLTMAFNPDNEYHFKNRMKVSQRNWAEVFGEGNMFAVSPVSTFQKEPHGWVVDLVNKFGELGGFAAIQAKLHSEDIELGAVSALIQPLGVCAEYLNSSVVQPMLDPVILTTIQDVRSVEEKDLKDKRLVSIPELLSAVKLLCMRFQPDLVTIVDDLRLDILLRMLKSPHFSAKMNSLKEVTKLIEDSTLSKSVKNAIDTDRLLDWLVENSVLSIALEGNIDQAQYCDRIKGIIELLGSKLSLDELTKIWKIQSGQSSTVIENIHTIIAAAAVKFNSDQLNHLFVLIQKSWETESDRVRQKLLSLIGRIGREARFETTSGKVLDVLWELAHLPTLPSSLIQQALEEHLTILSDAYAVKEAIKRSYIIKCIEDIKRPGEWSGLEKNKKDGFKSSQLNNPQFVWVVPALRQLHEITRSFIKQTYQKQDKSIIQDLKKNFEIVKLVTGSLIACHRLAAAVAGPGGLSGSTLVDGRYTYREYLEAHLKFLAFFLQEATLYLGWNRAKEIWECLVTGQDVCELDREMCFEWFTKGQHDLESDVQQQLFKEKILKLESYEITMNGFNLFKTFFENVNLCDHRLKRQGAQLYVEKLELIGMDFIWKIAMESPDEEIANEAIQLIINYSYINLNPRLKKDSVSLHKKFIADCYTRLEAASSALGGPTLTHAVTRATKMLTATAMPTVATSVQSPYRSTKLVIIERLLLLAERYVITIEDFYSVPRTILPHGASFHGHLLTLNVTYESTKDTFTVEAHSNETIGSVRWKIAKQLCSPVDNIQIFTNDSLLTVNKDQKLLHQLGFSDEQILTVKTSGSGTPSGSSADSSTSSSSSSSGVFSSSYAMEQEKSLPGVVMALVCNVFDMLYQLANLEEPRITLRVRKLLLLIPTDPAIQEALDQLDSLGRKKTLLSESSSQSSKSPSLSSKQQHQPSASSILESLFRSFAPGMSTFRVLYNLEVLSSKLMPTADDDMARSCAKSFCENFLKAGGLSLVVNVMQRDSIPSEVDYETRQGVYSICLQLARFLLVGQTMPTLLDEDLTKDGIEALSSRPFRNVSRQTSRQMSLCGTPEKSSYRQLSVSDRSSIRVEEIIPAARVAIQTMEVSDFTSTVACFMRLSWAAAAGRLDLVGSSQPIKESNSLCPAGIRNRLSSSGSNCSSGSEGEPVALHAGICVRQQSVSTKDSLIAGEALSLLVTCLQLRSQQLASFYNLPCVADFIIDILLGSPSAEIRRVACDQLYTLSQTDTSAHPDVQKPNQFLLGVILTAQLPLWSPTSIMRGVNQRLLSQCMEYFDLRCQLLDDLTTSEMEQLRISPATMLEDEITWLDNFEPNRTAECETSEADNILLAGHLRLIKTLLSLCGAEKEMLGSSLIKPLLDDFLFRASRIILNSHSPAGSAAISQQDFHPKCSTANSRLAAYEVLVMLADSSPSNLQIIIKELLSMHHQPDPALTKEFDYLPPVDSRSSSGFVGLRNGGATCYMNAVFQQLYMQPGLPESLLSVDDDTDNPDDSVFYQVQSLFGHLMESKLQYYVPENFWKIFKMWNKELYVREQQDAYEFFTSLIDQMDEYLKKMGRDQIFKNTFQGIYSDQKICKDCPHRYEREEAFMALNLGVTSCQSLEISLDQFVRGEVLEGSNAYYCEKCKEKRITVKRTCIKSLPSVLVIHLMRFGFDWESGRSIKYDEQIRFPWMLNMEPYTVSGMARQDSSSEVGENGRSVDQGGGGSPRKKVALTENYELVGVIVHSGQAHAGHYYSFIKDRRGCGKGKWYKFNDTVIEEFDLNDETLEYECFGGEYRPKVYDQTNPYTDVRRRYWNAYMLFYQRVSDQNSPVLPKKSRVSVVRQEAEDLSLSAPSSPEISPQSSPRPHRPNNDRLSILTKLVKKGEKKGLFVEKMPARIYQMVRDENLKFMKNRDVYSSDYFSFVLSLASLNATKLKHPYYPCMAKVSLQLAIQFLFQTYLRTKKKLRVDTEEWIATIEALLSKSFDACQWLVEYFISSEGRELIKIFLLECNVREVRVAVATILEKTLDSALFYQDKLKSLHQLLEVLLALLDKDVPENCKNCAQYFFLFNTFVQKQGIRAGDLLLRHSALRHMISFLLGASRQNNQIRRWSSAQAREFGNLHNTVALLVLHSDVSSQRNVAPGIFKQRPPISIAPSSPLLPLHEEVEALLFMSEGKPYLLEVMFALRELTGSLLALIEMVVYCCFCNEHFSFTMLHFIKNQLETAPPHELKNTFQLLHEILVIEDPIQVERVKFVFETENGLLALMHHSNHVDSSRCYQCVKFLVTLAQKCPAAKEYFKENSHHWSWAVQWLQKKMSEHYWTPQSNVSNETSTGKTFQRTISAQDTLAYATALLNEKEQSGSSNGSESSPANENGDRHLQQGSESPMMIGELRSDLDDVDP
Outline: as §1

USP25 = target: T2, USP25 (UniProt Q9UHP3)
T2 sequence (whole entry): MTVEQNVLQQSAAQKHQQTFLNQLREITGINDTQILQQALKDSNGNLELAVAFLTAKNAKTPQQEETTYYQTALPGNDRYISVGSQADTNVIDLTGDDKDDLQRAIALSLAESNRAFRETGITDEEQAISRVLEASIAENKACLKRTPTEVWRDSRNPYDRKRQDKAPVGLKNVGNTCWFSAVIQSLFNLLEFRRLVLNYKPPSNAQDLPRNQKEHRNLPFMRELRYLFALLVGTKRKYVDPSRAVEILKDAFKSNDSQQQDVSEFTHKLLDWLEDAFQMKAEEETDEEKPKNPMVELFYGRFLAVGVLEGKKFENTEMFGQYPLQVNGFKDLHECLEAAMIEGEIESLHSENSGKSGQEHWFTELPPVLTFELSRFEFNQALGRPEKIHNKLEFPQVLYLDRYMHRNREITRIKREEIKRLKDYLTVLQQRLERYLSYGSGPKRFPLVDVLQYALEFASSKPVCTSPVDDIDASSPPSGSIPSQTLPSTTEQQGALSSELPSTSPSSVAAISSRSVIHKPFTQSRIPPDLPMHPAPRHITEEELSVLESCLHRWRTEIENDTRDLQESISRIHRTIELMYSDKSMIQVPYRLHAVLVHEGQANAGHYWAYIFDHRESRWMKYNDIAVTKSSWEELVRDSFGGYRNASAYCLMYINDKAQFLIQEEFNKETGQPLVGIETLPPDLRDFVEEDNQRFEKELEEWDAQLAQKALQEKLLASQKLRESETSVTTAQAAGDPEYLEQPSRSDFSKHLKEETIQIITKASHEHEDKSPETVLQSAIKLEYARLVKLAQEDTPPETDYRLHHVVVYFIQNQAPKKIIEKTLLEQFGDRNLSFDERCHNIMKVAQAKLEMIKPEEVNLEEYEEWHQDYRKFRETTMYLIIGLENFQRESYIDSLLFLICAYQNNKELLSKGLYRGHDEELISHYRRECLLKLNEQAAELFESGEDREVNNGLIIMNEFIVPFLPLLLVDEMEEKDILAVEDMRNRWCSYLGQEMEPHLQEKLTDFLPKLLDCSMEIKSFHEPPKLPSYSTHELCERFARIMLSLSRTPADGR
Outline: as §1

USP28 = target: T3, USP28 (UniProt Q96RU2)
T3 sequence (whole entry): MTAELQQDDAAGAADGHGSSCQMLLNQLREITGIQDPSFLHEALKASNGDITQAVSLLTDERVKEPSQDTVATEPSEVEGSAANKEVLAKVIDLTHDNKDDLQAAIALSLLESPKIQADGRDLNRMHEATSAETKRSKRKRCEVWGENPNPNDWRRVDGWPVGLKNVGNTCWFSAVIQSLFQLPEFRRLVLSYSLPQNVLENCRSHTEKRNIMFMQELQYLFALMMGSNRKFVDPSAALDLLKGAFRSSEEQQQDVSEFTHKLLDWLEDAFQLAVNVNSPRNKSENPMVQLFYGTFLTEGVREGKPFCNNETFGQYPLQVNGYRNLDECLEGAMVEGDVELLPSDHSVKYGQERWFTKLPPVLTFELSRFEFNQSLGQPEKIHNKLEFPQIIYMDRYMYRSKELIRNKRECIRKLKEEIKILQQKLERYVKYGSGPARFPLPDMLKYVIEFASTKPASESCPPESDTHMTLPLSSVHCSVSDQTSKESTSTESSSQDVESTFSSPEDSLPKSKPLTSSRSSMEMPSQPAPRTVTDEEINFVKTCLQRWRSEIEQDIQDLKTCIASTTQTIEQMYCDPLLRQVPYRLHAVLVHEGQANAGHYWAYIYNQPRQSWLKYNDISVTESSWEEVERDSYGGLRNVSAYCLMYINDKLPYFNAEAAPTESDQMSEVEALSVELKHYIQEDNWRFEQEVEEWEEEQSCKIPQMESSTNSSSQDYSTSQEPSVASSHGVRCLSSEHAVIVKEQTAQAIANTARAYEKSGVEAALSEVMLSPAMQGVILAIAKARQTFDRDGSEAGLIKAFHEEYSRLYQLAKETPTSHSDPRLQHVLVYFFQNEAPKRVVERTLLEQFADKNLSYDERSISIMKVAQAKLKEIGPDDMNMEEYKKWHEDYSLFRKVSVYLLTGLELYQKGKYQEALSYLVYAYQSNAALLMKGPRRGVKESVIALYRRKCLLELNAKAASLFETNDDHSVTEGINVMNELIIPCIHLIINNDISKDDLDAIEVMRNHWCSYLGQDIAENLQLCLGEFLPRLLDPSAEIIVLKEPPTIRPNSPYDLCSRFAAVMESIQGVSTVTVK
Outline: as §1

USP16, sequence (Q9Y5T5 whole entry, looked up, the tested form may be a part): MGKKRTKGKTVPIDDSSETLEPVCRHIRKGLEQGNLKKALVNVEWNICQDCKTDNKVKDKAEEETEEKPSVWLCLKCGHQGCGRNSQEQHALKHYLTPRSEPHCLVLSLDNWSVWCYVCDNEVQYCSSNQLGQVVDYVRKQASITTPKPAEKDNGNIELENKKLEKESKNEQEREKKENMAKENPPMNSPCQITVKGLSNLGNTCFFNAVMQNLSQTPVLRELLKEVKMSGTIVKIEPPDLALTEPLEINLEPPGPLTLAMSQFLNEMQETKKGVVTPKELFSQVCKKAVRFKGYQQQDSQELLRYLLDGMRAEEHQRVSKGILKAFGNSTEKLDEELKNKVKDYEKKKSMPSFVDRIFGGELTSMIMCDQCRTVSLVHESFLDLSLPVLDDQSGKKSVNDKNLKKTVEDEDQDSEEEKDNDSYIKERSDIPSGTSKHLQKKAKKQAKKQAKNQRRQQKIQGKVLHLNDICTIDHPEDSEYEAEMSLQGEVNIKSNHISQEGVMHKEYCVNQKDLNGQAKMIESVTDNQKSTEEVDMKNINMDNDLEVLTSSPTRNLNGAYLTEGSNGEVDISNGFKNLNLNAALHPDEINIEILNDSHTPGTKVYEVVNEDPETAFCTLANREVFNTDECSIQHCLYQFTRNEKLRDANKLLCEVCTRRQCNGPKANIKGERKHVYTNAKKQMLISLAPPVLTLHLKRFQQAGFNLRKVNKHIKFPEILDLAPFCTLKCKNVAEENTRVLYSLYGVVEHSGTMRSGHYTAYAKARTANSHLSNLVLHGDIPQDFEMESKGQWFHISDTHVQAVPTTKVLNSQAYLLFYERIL

## O=C(CCl)N1CCOC(CCc2ccccc2)C1 (stereo not given)
USP16
  log2 ratio of Biotin-Ahx-Ub-VS probe labelling: -0.411
USP19
  log2 ratio of Biotin-Ahx-Ub-VS probe labelling: -0.687
USP24
  log2 ratio of Biotin-Ahx-Ub-VS probe labelling: -1.37 (active)
USP25
  log2 ratio of Biotin-Ahx-Ub-VS probe labelling: -0.497
USP28
  log2 ratio of Biotin-Ahx-Ub-VS probe labelling: -0.802
